High-throughput results from PubChem BioAssay.
HSF1 inhib – HSF1 inhibition; activity change, negative = inhibition, % at 7.5 µM (by protocol); 0.77% of 300,000 active; AID 2098; NIH3T3-HGL HSE-luciferase, MG132-induced, luminescence 8 h; hits give low values;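 active means more than half of replicate wells show activity change below -50%, luminescence cut by over half; inconclusive means some wells, but at most half, below -50%; inactive means no replicate well below -50%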;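 further: luciferase reports HSF-1 transcriptional activity via heat shock element; 0% = median of DMSO wells and -100% = zero luminescence signal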
LGR2 inh – blocks bursicon-induced cAMP signaling via Drosophila LGR2; HEK293 LGR2, CRE-luciferase, bursicon-stimulated, 4 h; inhibition, % at 9.99 µM; 0.35% of 380,000 active; AID 720647;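 active means drop in luminescence signal, shown as inhibition above about 50% in the replicate tests, limit read from the data, passing the limit was not always enough; inconclusive means probably only some replicates passing the limit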;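 further: agonist challenge used bursicon conditioned medium at about half maximal strength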
LMP1 NFkB inh – inhibitors of Epstein-Barr LMP1-induced NF-kappaB reporter; LMP1-induced NF-kappaB luciferase reporter cells, luminescence; inhibition, % at 12.5 µM; 0.69% of 350,000 active; in the data active means inhibition above about 41%; inconclusive means no clear call, values can overlap the other calls;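 further: 0% = neutral control wells and 100% = reference inhibitor control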
TROY NFkB inh – inhibitors of TROY-dependent NF-kB signaling. AID 1347056. 0.98% of 360,000 active. Q293 LMP1-TROYcd NF-kB luciferase reporter, 4 h. inhibition, % at 10 µM;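 active means compounds whose plate-normalised and pattern-corrected inhibition of the luciferase reporter signal at the single screening dose is 50% or more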
HSF-1 act – increases HSF-1 driven luciferase reporter signal; AID 504408; activation, % at 9 µM; NIH3T3-HGL HSF-1 luciferase reporter, MG132, 8 h; 100% = twice DMSO control signal; 1.7% of 300,000 active;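 active means mean replicate activation of at least 50% with a set share of replicates each reaching 50%; inconclusive means only one of those two conditions met; inactive means mean below 50% and too few replicates reaching it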;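 further: 0% = median of the neutral control wells and 100% = twice that signal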
TWEAK-Fn14 inh – inhibitors of TWEAK-Fn14 interaction signaling; TWEAK-stimulated Fn14 reporter cells, luciferase luminescence, 8 h; inhibition, % at 10 µM; 2% of 360,000 active; AID 1159606; in the data active means inhibition above about 50%
* = called active by the depositor; ? = inconclusive; / = not tested or not shown. Shown are actives, neighbours in structure and some others; about 3.6% of the full set was active somewhere.

SMILES	HSF1 inhib	LGR2 inh	LMP1 NFkB inh	TROY NFkB inh	HSF-1 act	TWEAK-Fn14 inh
O=C1c2cccnc2Oc2ccc(Cl)cc2N1Cc1ccc(F)cc1	-79.1*	15.0	-2.6	10.0	-83.9	9.8
C[C@H](CO)N1C[C@H](C)[C@H](CN(C)C(=O)Nc2ccccc2)Oc2ccc(NS(C)(=O)=O)cc2CC1=O	/	-14.4	/	/	/	/
COc1cc(/C=N/Nc2nc3c(c(=O)n(C)c(=O)n3C)n2Cc2ccccc2)ccc1OC(=O)c1ccco1	11.2	51.4*	5.5	42.4	5.8	71.7*
C/C(=C1/SC(N2CC(C)OC(C)C2)=NC1=O)c1ccccc1 (stereo unspecified)	-2.0	/	6.9	6.3	11.2	5.3
C[C@@H]1CN([C@@H](C)CO)C(=O)c2cc(NC(=O)Cc3cn(C)c4ccccc34)ccc2O[C@@H]1CN(C)C(=O)Nc1cccc2ccccc12	/	19.8	/	/	/	/
NC(=O)c1cccc(-c2cnc3c(Nc4cccc(OC(F)(F)C(F)F)c4)nccn23)c1	/	8.4	/	45.6	/	72.2*
CN(C)CC(=O)Nc1ccc2c(c1)[C@@H]1C[C@@H](CC(=O)NCc3ccccc3)O[C@H](CO)[C@@H]1O2	/	-1.9	/	/	/	/
O=C(Nc1ccccc1N1CCCCC1)C1CCN(C(=O)c2ccc(Cl)cc2)CC1	-67.5*	14.0	10.4	3.6	-74.7	10.1
COc1cccc(N2CCN(c3ncnc4c3[nH]c3ccccc34)CC2C)c1 (stereo unspecified)	-49.5	/	/	/	-50.3	/
COc1ccccc1-c1ccc2c(c1)C(C)(Cc1ccc(Cl)cc1)C(=O)N2 (stereo unspecified)	/	/	/	-8.6	/	-0.2
CO[C@@H]1CN(C)C(=O)c2ccc(NS(=O)(=O)c3ccccc3)cc2OC[C@@H](C)N(Cc2cccnc2)C[C@H]1C	/	-3.3	/	/	/	/
O=C(NC1CCCC1)N1CCCCN2[C@@H](CO)[C@@H](c3ccc(/C=C/c4ccccc4)cc3)[C@@H]2C1	/	26.2	/	/	/	/
O=C(Nc1ccc2nc3n(c(=O)c2c1)CCCCC3)c1cc([N+](=O)[O-])ccc1F	-67.6*	?	-5.1	85.5*	-71.6	97.2*
O=C(c1cc(COc2ccc3ncccc3c2)on1)N1CCC(O)CC1	0.1	8.2	8.2	-3.5	6.4	4.2
COc1ccc2c3c(n(C)c2c1)[C@@H](CO)N(C(=O)c1ccc(F)cc1)CC31CCN(C(C)=O)CC1	/	-3.0	/	/	/	/
COc1ccc2nc(Nc3nc(C)c(C(C)=O)s3)sc2c1	-7.2	/	-36.3	-2.6	-0.4	64.0*
CSc1cccc(NC(=O)c2sc3nc4n(c(=O)c3c2C)CCC4)c1	44.3	-80.3	-10.2	-14.2	64.4*	-34.9
CC(C)(C)c1ccc(C(=O)NCCOc2ccccc2)cc1	-67.9*	62.1*	17.4	79.5*	-67.6	88.7*
C[C@@H]1CN([C@H](C)CO)C(=O)c2cc(NC(=O)Nc3ccc(C(F)(F)F)cc3)ccc2O[C@H]1CN(C)S(=O)(=O)c1ccc(Cl)cc1	/	0.2	6.5	17.8	/	53.3*
N#Cc1cccc(-c2ccc([C@@H]3[C@H](CO)N4CCCCN(C(=O)Nc5cccc(F)c5)C[C@@H]34)cc2)c1	/	96.3*	/	/	/	/
O=C(O)COn1c(-c2ccccc2)nc2ccc(Cl)cc21	-0.1	/	8.9	-36.0	5.9	-34.8
O=C(O)Cc1c[nH]c2ccccc12	-6.7	18.0	-1.3	-8.7	7.9	-11.3
O=C(C1CCCCC1)N1C[C@@H]2[C@H](c3ccccc31)[C@@H](CO)N2C(=O)Cc1ccccn1	/	1.7	/	/	/	/
Nc1ccc2cc3[nH]c4cc(N)ccc4c3nc2c1	/	/	62.3*	-36.9	/	-31.8
Cc1cc(C)nc(N/C(=N\S(=O)(=O)Cc2ccccc2)Nc2ccccc2Br)n1	17.8	19.7	54.6*	12.0	16.5	-19.1
SMILES	HSF1 inhib	LGR2 inh	LMP1 NFkB inh	TROY NFkB inh	HSF-1 act	TWEAK-Fn14 inh
Cc1ccc(S(=O)(=O)N2CCC[C@H]2C(=O)Nc2ccccc2C)cc1	/	11.8	70.2*	9.1	/	-12.8
O=C(Nc1ccc(N2CCOCC2)cc1)c1cnsn1	-37.9	/	76.7*	72.0*	-40.9	94.8*
Cc1ccc2cc(CCNS(=O)(=O)c3ccc(F)cc3)c(=O)[nH]c2c1C	8.8	7.3	0.4	56.5*	15.2	59.0*
O=C(O)c1cc(/C=C/c2ccc(N3CCOCC3)cc2)nc2ccccc12	/	69.3*	59.2*	8.9	/	40.2
CO[C@@H]1CN(C)C(=O)c2ccc(NC(=O)C3CC3)cc2OC[C@H](C)N(C(=O)C2CCCCC2)C[C@H]1C	/	9.5	/	/	/	/
O=S(=O)(Nc1ncccn1)c1ccc(NC(=S)Nc2ccc(Cl)cc2)cc1	20.2	-20.0	-14.4	-7.3	55.7*	-3.6
O=[N+]([O-])c1ccc(N2CCc3ccccc3C2)cc1	71.4	27.8	-4.6	2.6	72.6*	39.3
COCCn1c(N)c(C#N)c2nc3ccccc3nc21	15.5	/	9.5	17.4	26.4	6.1
O=C(CCc1ccccc1)Nc1ccccc1	-1.4	-48.4	5.4	-36.0	-8.9	3.3
Cc1ccccc1-n1ncc2c([N+](=O)[O-])cc([N+](=O)[O-])cc21	5.6	3.5	-2.1	51.4*	-4.9	1.7
Cc1ccc(C)c(OCc2cc(C(=O)N3CCN(C(=O)c4ccco4)CC3)no2)c1	24.6	-38.8	-17.4	-73.1	33.1	-14.9
C[C@H](CO)N1C[C@H](C)[C@@H](CN(C)C(=O)Nc2cccc3ccccc23)Oc2c(NC(=O)C3CCOCC3)cccc2C1=O	/	1.0	/	/	/	/
Cc1csc(NC(=O)CSc2nnc(-c3ccncc3)n2C)n1	-3.1	19.8	3.6	20.3	16.9	0.1
O=C([C@H]1[C@H](CO)[C@H]2Cn3c(ccc(-c4ccccc4F)c3=O)[C@@H]1N2C(=O)C1CC1)N1CCCCC1	/	18.1	/	/	/	/
CCc1cc2c(SCC(=O)Nc3ccc(NC(C)=O)cc3)ncnc2s1	/	2.9	7.8	2.7	/	-17.7
O=C(NC(=S)Nc1ccc2c(c1)OCO2)c1ccccc1	25.7	-99.6	-48.6	-38.3	57.2*	16.0
COc1ccc(N2CCN(CCNC(=O)c3c(C)cc(=O)oc3C)CC2)cc1	3.1	9.1	50.7*	11.3	6.7	10.5
CCC(=O)N1CC(=O)N2[C@H](C1)[C@H](c1ccc(-c3ccccc3F)cc1)[C@@H]2CO	/	-2.3	/	/	/	/
O=S(=O)(/N=C(/c1ccccc1Cl)N1CCOCC1)c1ccccc1	-58.0*	2.3	-11.9	24.1	-68.2	-8.4
COc1cc(/C=C/C(=O)c2ccc(C)c([N+](=O)[O-])c2)cc(OC)c1O	70.2	7.9	14.5	31.9	128.0*	68.9*
Cc1cc(C)nc(NC(=O)Nc2ccc3c(c2)OCO3)c1	29.4	-81.3	-19.0	-57.6	64.9*	16.7
O=C(NC(=S)Nc1ccc2c(c1)OCCO2)c1cccc(Br)c1	27.7	-110.9	-29.7	-36.5	47.8	5.0
COc1ccc(CN(C)C[C@H]2Oc3c(NC(=O)c4ccc(-c5nccs5)cc4)cccc3C(=O)N([C@@H](C)CO)C[C@H]2C)cc1	/	-5.0	/	/	/	/
CCOC(=O)c1c(C)nc(C)c(C(=O)OCC)c1-c1ccccc1	10.1	0.8	-2.2	-3.2	15.2	-7.8
